# ± gives the standard deviation of the averaged measurements.
# What was measured:
# Test in all cases: promoter activity interaction Z-score (Lux/OD deviation from empty-vector control); higher = stronger promoter induction by the compound
# [1] = system: E. coli BW25113 acrABp lux reporter
# Summary of the method: (§1)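 E. coli BW25113 luxCDABE reporter strains grew at 37°C in 40 µl LB Lennox in 384-well plates, with OD600 and luminescence read every 30 min for 12 h. After integration over 0–8 h for wild type or 1–9 h for deletion strains, wells under 10% of the median growth value were removed. Each score is the Z-transformed residual of growth-normalised luminescence fitted against a control.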
# [2] = system: E. coli BW25113 marRABp lux reporter
# Summary of the method: as §1
# [3] = system: E. coli BW25113 micFp lux reporter
# Summary of the method: as §1
# [4] = system: E. coli BW25113 ompFp lux reporter
# Summary of the method: as §1
# [5] = system: E. coli BW25113 robp lux reporter
# Summary of the method: as §1
# [6] = system: E. coli BW25113 soxSp lux reporter
# Summary of the method: as §1
# [7] = system: E. coli BW25113 tolCp lux reporter
# Summary of the method: as §1
# [8] = 24.6 µg/ml, genetic background: wild type
# [9] = 24.6 µg/ml, genetic background: ΔmarA
# [10] = 24.6 µg/ml, genetic background: Δrob
# [11] = 24.6 µg/ml, genetic background: ΔsoxS
# [12] = 49.3 µg/ml, genetic background: wild type
# [13] = 49.3 µg/ml, genetic background: ΔmarA
# [14] = 49.3 µg/ml, genetic background: Δrob
# [15] = 49.3 µg/ml, genetic background: ΔsoxS
# [16] = 98.6 µg/ml, genetic background: wild type
# [17] = 98.6 µg/ml, genetic background: ΔmarA
# [18] = 98.6 µg/ml, genetic background: Δrob
# [19] = 98.6 µg/ml, genetic background: ΔsoxS
# [20] = 197.1 µg/ml, genetic background: wild type
structure (smiles),measurement,setting,value
CC[n+]1c(-c2ccccc2)c2cc(N)ccc2c2ccc(N)cc21 [Ethidiumbromide],promoter activity interaction Z-score,[1]; [8],0.326 ± 0.22
same,promoter activity interaction Z-score,[1]; [9],0.524 ± 0.7
same,promoter activity interaction Z-score,[1]; [10],0.354 ± 0.098
same,promoter activity interaction Z-score,[1]; [11],-0.0764 ± 0.31
same,promoter activity interaction Z-score,[1]; [12],0.808 ± 0.11
same,promoter activity interaction Z-score,[1]; [13],1.18 ± 0.92
same,promoter activity interaction Z-score,[1]; [14],0.756 ± 0.029
same,promoter activity interaction Z-score,[1]; [15],0.5305 ± 0.0051
same,promoter activity interaction Z-score,[1]; [16],1.2 ± 0.53
same,promoter activity interaction Z-score,[1]; [17],0.599 ± 1.3
same,promoter activity interaction Z-score,[1]; [18],0.819 ± 0.29
same,promoter activity interaction Z-score,[1]; [19],0.475 ± 0.05
same,promoter activity interaction Z-score,[2]; [8],0.958 ± 0.21
same,promoter activity interaction Z-score,[2]; [9],0.99 ± 0.055
same,promoter activity interaction Z-score,[2]; [10],0.804 ± 0.17
same,promoter activity interaction Z-score,[2]; [11],0.684 ± 0.19
same,promoter activity interaction Z-score,[2]; [12],1.32 ± 0.076
same,promoter activity interaction Z-score,[2]; [13],1.56 ± 0.57
same,promoter activity interaction Z-score,[2]; [14],1.1 ± 0.13
same,promoter activity interaction Z-score,[2]; [15],1.368 ± 0.0038
same,promoter activity interaction Z-score,[2]; [16],1.6 ± 0.43
same,promoter activity interaction Z-score,[2]; [17],1.57 ± 0.26
same,promoter activity interaction Z-score,[2]; [18],1.07 ± 0.073
same,promoter activity interaction Z-score,[2]; [19],1.15 ± 0.091
same,promoter activity interaction Z-score,[3]; [8],0.89 ± 0.25
same,promoter activity interaction Z-score,[3]; [9],0.0467 ± 0.069
same,promoter activity interaction Z-score,[3]; [10],0.437 ± 0.23
same,promoter activity interaction Z-score,[3]; [11],0.0133 ± 0.038
same,promoter activity interaction Z-score,[3]; [12],1.09 ± 0.86
same,promoter activity interaction Z-score,[3]; [13],0.0126 ± 0.13
same,promoter activity interaction Z-score,[3]; [14],0.436 ± 0.016
same,promoter activity interaction Z-score,[3]; [15],0.338 ± 0.11
same,promoter activity interaction Z-score,[3]; [16],0.763 ± 1.3
same,promoter activity interaction Z-score,[3]; [17],-0.124 ± 0.015
same,promoter activity interaction Z-score,[3]; [18],0.377 ± 0.036
same,promoter activity interaction Z-score,[3]; [19],-0.366 ± 0.13
same,promoter activity interaction Z-score,[3]; [20],1.24
same,promoter activity interaction Z-score,[4]; [8],0.291 ± 0.39
same,promoter activity interaction Z-score,[4]; [9],0.262 ± 0.15
same,promoter activity interaction Z-score,[4]; [10],0.428 ± 0.57
same,promoter activity interaction Z-score,[4]; [11],-0.386 ± 0.08
same,promoter activity interaction Z-score,[4]; [12],0.79 ± 0.52
same,promoter activity interaction Z-score,[4]; [13],0.776 ± 0.33
same,promoter activity interaction Z-score,[4]; [14],0.612 ± 0.19
same,promoter activity interaction Z-score,[4]; [15],0.772 ± 0.8
same,promoter activity interaction Z-score,[4]; [16],0.327 ± 1.1
same,promoter activity interaction Z-score,[4]; [17],0.808 ± 0.52
same,promoter activity interaction Z-score,[4]; [18],-0.58 ± 0.54
same,promoter activity interaction Z-score,[4]; [19],-0.257 ± 0.67
same,promoter activity interaction Z-score,[5]; [8],0.277 ± 0.67
same,promoter activity interaction Z-score,[5]; [9],0.595 ± 0.36
same,promoter activity interaction Z-score,[5]; [10],0.758 ± 0.77
same,promoter activity interaction Z-score,[5]; [11],1.25 ± 1.1
same,promoter activity interaction Z-score,[5]; [12],-0.152 ± 0.42
same,promoter activity interaction Z-score,[5]; [13],1.37 ± 0.033
same,promoter activity interaction Z-score,[5]; [14],-0.413 ± 0.32
same,promoter activity interaction Z-score,[5]; [15],0.804 ± 0.45
same,promoter activity interaction Z-score,[5]; [16],-0.356 ± 0.7
same,promoter activity interaction Z-score,[5]; [17],-0.204 ± 0.19
same,promoter activity interaction Z-score,[5]; [18],-1.46 ± 0.089
same,promoter activity interaction Z-score,[5]; [19],-0.959 ± 1.1
same,promoter activity interaction Z-score,[6]; [8],0.555 ± 0.028
same,promoter activity interaction Z-score,[6]; [9],0.911 ± 0.17
same,promoter activity interaction Z-score,[6]; [10],0.717 ± 0.25
same,promoter activity interaction Z-score,[6]; [11],1.38 ± 0.36
same,promoter activity interaction Z-score,[6]; [12],1.31 ± 0.084
same,promoter activity interaction Z-score,[6]; [13],1.5169 ± 0.00016
same,promoter activity interaction Z-score,[6]; [14],1.38 ± 0.24
same,promoter activity interaction Z-score,[6]; [15],2.47 ± 0.14
same,promoter activity interaction Z-score,[6]; [16],1.8 ± 0.019
same,promoter activity interaction Z-score,[6]; [17],2.07 ± 0.081
same,promoter activity interaction Z-score,[6]; [18],2.14 ± 0.22
same,promoter activity interaction Z-score,[6]; [19],3.77 ± 0.59
same,promoter activity interaction Z-score,[6]; [20],0.127 ± 0.036
same,promoter activity interaction Z-score,[7]; [8],-0.0407 ± 0.73
same,promoter activity interaction Z-score,[7]; [9],0.142 ± 0.75
same,promoter activity interaction Z-score,[7]; [10],-0.711 ± 0.15
same,promoter activity interaction Z-score,[7]; [11],0.75 ± 0.61
same,promoter activity interaction Z-score,[7]; [12],0.059 ± 0.45
same,promoter activity interaction Z-score,[7]; [13],0.836 ± 0.52
same,promoter activity interaction Z-score,[7]; [14],-0.973 ± 1
same,promoter activity interaction Z-score,[7]; [15],0.167 ± 0.58
same,promoter activity interaction Z-score,[7]; [16],0.025 ± 1.1
same,promoter activity interaction Z-score,[7]; [17],-0.192 ± 0.57
same,promoter activity interaction Z-score,[7]; [18],-0.394 ± 0.42
same,promoter activity interaction Z-score,[7]; [19],0.815 ± 0.81
same,promoter activity interaction Z-score,[7]; [20],-0.153 ± 0.69
same,promoter activity interaction Z-score,"[7]; 197.1 µg/ml, genetic background: ΔsoxS",-1.48 ± 0.4

# — the supplement of paper PMC12282887
